Screening data deposited in PubChem BioAssay by National Center for Advancing Translational Sciences (NCATS).
Pf growth 48h: P. falciparum growth inhibition at 48 hours (one generation); 310,000 tested, 5.9% active; Potency, µM (top dose mostly 28.7 µM), usual class: inhibitors; AID 504832; P. falciparum luciferase growth in erythrocytes, 48 h
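Growth was read as firefly luciferase luminescence after a 48 h, 37 C, 5% CO2 exposure of compounds to reporter-bearing P. falciparum cultures (0.1% parasitemia, 2% hematocrit final) in Albumax-supplemented RPMI 1640.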
Shiga inhibitor: inhibitors of Shiga toxin in Vero cells | Vero cells, Shiga toxin protein synthesis inhibition reporter | inhibition, % at 38.7 µM | 290,000 tested, 9.2% active | AID 2315; in the data active means inhibition mostly above about 28%, no sharp cut-off; inactive means mostly below about 43%
CHX counter: affects cycloheximide protein synthesis inhibition readout, counter-screen. cell reporter, cycloheximide protein synthesis inhibition counterscreen. max response, %. 300,000 tested, 12% active. AID 2314; in the data active means max response mostly above about 13%, no sharp cut-off; inactive means mostly below about 14%; further: read at 38.3 µM for the half of the compounds with a filed dose
Pf growth 96h: P. falciparum growth inhibition at 96 hour, primary screen for plastid delayed-death inhibitors; Potency, µM (titrated, usually from 28.7 µM), hits mostly inhibitors; 320,000 tested, 6.9% active; AID 504834; P. falciparum luciferase reporter growth, 96 h
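Luminescence readout: decreased luciferase signal marks inhibited growth of reporter-expressing P. falciparum in infected red cells (2% hematocrit, 0.05% parasitemia final), exposed to compound two generations (96 h, 37 C, 5% CO2).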
LASV entry inh: blocks Lassa virus binding to or entry into cells. Lassa virus pseudotype entry inhibition, cell reporter. Potency, µM (doses to about 37.9 µM), hits mostly inhibitors. 300,000 tested, 1.2% active; calls by dose curve; tested in HEK293 cells; further: nearly all actives have a fitted effect of over 50% in size
MARV entry inh: blocks Marburg virus binding to or entry into cells; Marburg virus pseudotyped entry inhibition, cell reporter; Potency, µM (top dose mostly 37.8 µM), actives largely listed as inhibitors; 300,000 tested, 1.8% active; calls by dose curve; tested in HEK293 cells
Hits are given with their value; i = inactive; ? = inconclusive; nt = no result shown; [ ] = another dose, or the depositor's remark. In the library only some 19% were active in any assay of this set; here they are far more common. Unless noted, the call rests on the fitted dose curve; in most records, active means well fitted inhibition curve with a large enough effect; inconclusive means small, poorly fitted or top-dose-only effect, or another doubt; inactive means no such curve, though single readings can be large or run the other way.

SMILES	Pf growth 48h	Shiga inhibitor	CHX counter	Pf growth 96h	LASV entry inh	MARV entry inh
Cc1[nH]c2ccccc2c1/C=N/Nc1nc(Nc2ccc(F)cc2)nc(N2CCOCC2)n1	4.1µM	i	i	2.6µM	i	?
Cc1cccc(NC(=O)CCn2cnnn2)c1	i	i	i	i	i	i
O=C(Nc1ccccc1O)c1cccc(S(=O)(=O)N2CCOCC2)c1	i	i	i	i	i	i
CC1CN(c2ccc([N+](=O)[O-])cn2)CC(C)O1 (stereo unspecified)	i	i	i	i	i	i
Cc1ccccc1N1C(=O)c2sc3nc4c(c(=O)n3c2C1=O)CCC4	?	i	i	?	i	i
Cn1c(=O)c(=O)n(C)c2cc([N+](=O)[O-])c([N+](=O)[O-])cc21	i	i	i	?	i	?
CCOc1ccc2cc(C#N)c(SCC(=O)N3CCOCC3)nc2c1	i	101	30	i	i	i
CCN1CCN(Cc2ccc(NC(=O)Nc3ccc(SC)cc3)cc2)CC1	1.7µM	58	44	nt	i	?
COc1ccc(C(=O)Nc2ccc(NC(=O)c3cc(OC)c(OC)c(OC)c3)cn2)cc1	2.1µM	i	i	i	i	i
c1ccc2cc3[nH]c(CN4CCOCC4)nc3cc2c1	i	34.6	17.3	?	?	i
Cc1ccc(C(=O)Nc2cccc3ccccc23)cc1	i	35	29	i	nt	nt
Cc1ccc(NS(=O)(=O)c2csc(C(N)=O)c2)c(C)c1	7.4µM	i	i	4.1µM	nt	nt
c1ccc(Cc2nnc3n2CCCCC3)cc1	i	i	i	i	i	i
COc1ccc(C2C(C(=O)OC(C)C)=C(C)N=c3s/c(=C\c4cccs4)c(=O)n32)cc1 (stereo unspecified)	?	i	i	?	i	i
CCCCCn1c(SCC2CCCO2)nc2cc(C(=O)N3CCC(C(N)=O)CC3)ccc2c1=O (stereo unspecified)	?	i	i	i	i	i
CCOc1ccc(CSCCNC(=S)Nc2ccccc2)cc1	?	i	i	i	i	i
Cc1cc2nc(C3CCCN(C(=S)Nc4ccccc4C)C3)[nH]c2cc1C (stereo unspecified)	i	i	33	i	?	i
COc1ccc(C(C)=NNC(=O)c2cccc(S(=O)(=O)N3CCCC3)c2)cc1	nt	nt	nt	nt	i	?
C/C(=N\OCC(=O)OCC(=O)Nc1cc(S(C)(=O)=O)ccc1Cl)c1ccc2c(c1)OCO2	i	nt	nt	i	nt	nt
CCN(CC)c1ccc(N=Nc2nn(C)c(C)c2[N+](=O)[O-])cc1	?	86.7	64.6	3.7µM	?	?
c1ccc(-n2c(-c3ccco3)nnc2N2CCOCC2)cc1	nt	i	i	i	i	i
CCCCOc1ccc(C(=O)N/C(=C/C=C/c2ccccc2)C(=O)NCCO)cc1	i	i	i	i	i	i
COc1cc2c(cc1OC)C1(Nc3c-2c(C)nn3-c2ccccc2)C(=O)Nc2ccccc21 (stereo unspecified)	nt	i	i	1.5µM	?	i
Cc1ccc(-c2nc(C(=O)NCCCN3CCOCC3)cc3c2[nH]c2ccccc23)cc1	5.9µM	i	i	6.6µM	nt	nt
CC(C)(C)NC(=O)CN1CCCN(C(=O)COc2ccc(Cl)c3ccccc23)CC1	12µM	nt	nt	?	?	i
SMILES	Pf growth 48h	Shiga inhibitor	CHX counter	Pf growth 96h	LASV entry inh	MARV entry inh
COc1ccc2c(c1)CC/C2=N\OC(=O)c1ccccc1OC	i	90	38	i	nt	nt
Cc1ccc(S(=O)(=O)N(CC(=O)N2CCCCCC2)c2ccccc2F)cc1	i	i	i	?	10µM	i
O=C(NCC1CCCO1)C(c1cccs1)N(Cc1ccccc1)C(=O)c1ccc(-c2ccccc2)[nH]1 (stereo unspecified)	?	i	i	i	i	?
Cc1cccc(CC2CC(=O)N(c3nc4ccccc4s3)C2=O)c1 (stereo unspecified)	i	i	i	i[1.15 µM]	i	i
O=C1C=C(c2cccc(CO)c2)C[C@@H](c2ccc(Cl)cc2)C1	0.329µM	nt	nt	0.465µM	nt	nt
COc1ccc(NS(=O)(=O)c2cccc(C(=O)NCC(c3ccco3)N(C)C)c2)cc1 (stereo unspecified)	?	nt	nt	?	i	i
CCOC(=O)C1=C(CN2CCCCC2)NC(=O)NC1c1cc(C)ccc1C (stereo unspecified)	nt	i	i	i	i	9.2µM
Cc1ccc(NC(=O)c2cc3c(=O)oc4ccc(C)cc4c3s2)nc1	i	i	i	i	nt	nt
Cc1cccc2c1CC(C)(C)N=C2C1=C(O)CC(C)(C)CC1=O	?	i	i	13µM	i	?
O=C(CSc1nnc(C2COc3ccccc3O2)o1)N1CCCC1 (stereo unspecified)	?	52	47	?	i	i
Cc1occc1-c1nnc(SCC(=O)N2CCN(c3ccccc3)CC2)n1C	i	i	i	?	i	i
